Screening data as filed in PubChem.
Pf Dd2 growth: blocks in vitro growth of P. falciparum Dd2 | P. falciparum Dd2 growth, SYBR Green, 72 h | Potency, µM (doses to about 28.9 µM), for the others: at the highest dose activity, negative = inhibition, usual class: inhibitors | hit rate 4.3% among 120,000 | AID 1347417; active = well fitted inhibition curve with a large enough effect;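 also: plate controls were DMSO vehicle for no effect and reference drug for full effect; nearly all actives have a fitted effect of over 65% in size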
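Infected erythrocytes (Dd2, 0.3% parasitemia, 2.5% hematocrit final) are added to compound in RPMI-1640/Albumax II medium, grown 72 h at 37C in low oxygen, then lysed with saponin/Triton-X containing SYBR Green and read by fluorescence.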
An asterisk follows results filed as active; i = inactive; ! = not active in a repeat; [ ] = remark or other dose. The sample as a whole holds a higher share of hits than the screen did. Potency is read from the fitted curve at half-maximal effect.

SMILES	Pf Dd2 growth
CC(=O)N1CC2(CCN(C(=O)c3ccc(Cl)cc3)CC2)Cc2ccccc21	3%
CS(=O)(=O)N1CC2(CCN(CC3CC3)C2)Cc2ccccc21 (centres undefined)	-13%
CC(C)CN1CCN(C2CCOC3(CCN(C(=O)c4ccnn4C)CC3)C2)CC1 (centres undefined)	16%
COC[C@@H]1CN(c2cnccn2)C[C@H]1C(=O)NCc1c(C)n[nH]c1C	-1%
COc1cc(F)ccc1-c1cc2c(ccn2C)c(C(=O)NCc2cccnc2)n1	0%[44.1 µM]
Cc1ccc(C(=O)N2CCCC(c3nc(-c4cccnc4)no3)CCNC(=O)CC2)s1 (centres undefined)	i
Nc1nc(C2CC(NC(=O)c3cnn(Cc4ccccc4)c3)C2)cc(=O)[nH]1 (centres undefined)	12%
COc1ccc(C(=O)N2CCc3ccc(C(=O)NCc4cccc(F)c4)cc32)cc1	-2%
CCCCN1C(=O)C(O)(c2c(C)[nH]c3ccccc23)c2cc(Br)ccc21 (centres undefined)	11µM*
Cc1cc(C(=O)N2CCCN(S(C)(=O)=O)C(c3ccccc3)CC(=O)NCC2)n(C)n1 (centres undefined)	10%
O=C(c1ccc(CSc2ncccn2)o1)N1CCC2(CCOCC2)CC1	-3%
CC(=O)N1CCC(Cc2ncc(C)n2Cc2ccccc2)C1 (centres undefined)	-13%
COc1ccc(NC(=O)c2oc3ccc4c(c3c2C)C(=O)CC(C)(C)O4)cc1OC	i
CCc1ccc(CNC(=O)c2cc(-c3ccc(Br)s3)nc3ccccc23)cc1	i
CN(C)c1cc(N2CCCC(NC(=O)Cc3cccs3)C2)ncn1 (centres undefined)	36%[5.79 µM]
COc1ccc(-c2noc([C@@H]3CCCN3C(=O)COc3ccc(Cl)cc3)n2)cc1	i
CCC(=O)N1Cc2ccccc2CC2(CCCN(Cc3ccncc3)C2)C1 (centres undefined)	-6%
COc1ccc(-c2nc(C)nc3c2CN(C(=O)c2ccccn2)CC3)cc1	3%
COCCOCC(=O)N1CC(Oc2cccc(-c3nc(C)no3)c2)C1	i[5.79 µM]
CC(CCc1ccccc1)NC(=O)CC(c1cccc2c1OCO2)c1c[nH]c2ccccc12 (centres undefined)	-15%
COc1ccc(N2C(=O)CSC23C(=O)N(C)c2ccccc23)cc1Cl (centres undefined)	19%
CCn1cc(CN2CCc3ccccc3C2)ccc1=O	-7%
Cc1ccc(C(=O)N2CCC(N3CCCCCC3=O)CC2)cc1	-9%[44.1 µM]
Cc1cccc(NC(=O)CSc2nc3c([nH]c4ccccc43)c(=O)n2C)c1C	15%
COc1cccc(NC(=O)[C@@H]2C[C@@H](c3ccc(F)cc3)N([S+](=O)([O-])c3cccnc3)C2)c1	i
SMILES	Pf Dd2 growth
O=C(NCCCN1CCc2ccccc2C1)C1Cn2cccc2C(=O)N1Cc1ccccc1 (centres undefined)	0.89µM*
c1ccc2c(c1)CCN2c1nccnc1OC1CCNC1 (centres undefined)	7.9µM*
CCC[C@@H]1CN(c2nc(SC)ncc2C(=O)OCC)C[C@H]1N(C)C	13µM*
COc1ccc(-c2onc(C)c2C(=O)NCCCCc2ccccc2)cc1	-13%
Cc1ccc(Cn2c(C(=O)O)c(CNC3CCCC3)c3ccc(C)cc32)cc1	i
Cc1ccc2nc3n(c2c1)[C@@H](CNCc1ccc(C#N)cc1)COC3	-9%[44.1 µM]
COc1ccccc1CN1CCNc2cc(Nc3ccccc3)ncc2C1	6.3µM*
O[C@H]1[C@H](NCC2CCCCC2)[C@H]2CO[C@H](O2)[C@@H]1N1CCC(Cc2ccccc2)CC1	1.4µM*
O=C(c1cccs1)C1CCCN(C(=O)c2ccc(N3CCCC3=O)cc2)C1 (centres undefined)	-7%
Cc1ccc(OCC(=O)c2ccc3c(c2)N(CCCC(=O)N2CCCC2)C(=O)CO3)cc1C	-4%
Cc1oc2ccc(O)c(CN(C)Cc3ccccc3)c2c1C(=O)Nc1ccccc1	1.1µM*
O=C(NC1CCCCCCC1)C1CCCN(C2CCN(Cc3ccncc3)CC2)C1 (centres undefined)	13µM*
Cc1cccc(NC(=O)Cn2nc3n(c2=O)CCCCC3)c1	27%
O=C(Cn1cccc1-c1nc(-c2ccccc2)no1)NCc1ccc(Cl)cc1	0%
CCc1ccccc1S(=O)(=O)N1CCCC(Cn2c(C3CC3)nc3cccnc32)C1 (centres undefined)	i
O=C1[C@@H]2C[C@@H](CN2C2COC2)Oc2ccccc2N1Cc1ccc(OC(F)(F)F)cc1	i
Cc1nonc1CN(C)C(=O)C1CCCN(C2CCN(C(=O)C3CC3)CC2)C1 (centres undefined)	-13%
CCOCCn1cnc(-c2ccccc2)c1-c1cccc(C#N)c1	i
NC(=O)C1(c2nc(C3CCOC3)nn2CC2CCCCC2)CC1 (centres undefined)	-14%
O=C(CS(=O)(=O)c1ccccc1)N[C@H]1CCN2C(=O)[C@H](Cc3ccc(F)cc3)NC(=O)[C@@H]2C1	0%
CC(C)(C)C(=O)NCc1ccnc2[nH]ccc12	11%[44.1 µM]
CNC(=O)[C@@H]1C[C@H](Oc2ccccc2)CN1C(=O)Nc1ccccc1	-8%
O=C1NC2(Cc3ccccc31)CN(C(=O)c1ccc(Cl)cc1)C2	4%
O=C1c2ccccc2CN1C1CCN(Cc2ccc(C(F)(F)F)cc2)CC1	-17%
CCOC(=O)C(C)N1CCOc2c(O)cc(-c3cccc(Cl)c3)cc2C1 (centres undefined)	11µM*
SMILES	Pf Dd2 growth
COC1C(=O)N(c2cccc(F)c2)C12CCN(C(=O)CCc1c[nH]c3ccccc13)CC2 (centres undefined)	7.9µM*
CC1(C)[C@H](Cc2cc(CC3CCCCC3)on2)C[C@@H]1NC(=O)c1ccco1	5µM*
CN(Cc1cn(C)c2ccccc12)C1CCc2nn(CC3CC3)c(=O)n2CC1 (centres undefined)	5µM*
CN(C)S(=O)(=O)N1CCC(N2C(=O)C3(CCCCC3)C2c2ccccc2)CC1 (centres undefined)	-21%
CCn1cc(S(=O)(=O)N2CCC3(CC2)CNC(C(=O)O)C3)cn1 (centres undefined)	-9%
CC(C)C(=O)N1CCC2(CC1)N(C)C(=O)CS2(=O)=O	33%
CCN(CC)C(=O)C(C)[C@@H]1CC[C@@]2(C)CC[C@H](NC(=O)CC(C)(C)C)[C@@H](C)[C@@H]2[C@H]1O (some centres undefined)	i
COc1ccc(Cn2c(C3CCN(C(=O)c4cccc(OC)c4)CC3)n[nH]c2=O)cc1	-10%
COCCN(CCOC)S(=O)(=O)c1ccc(C(=O)Nc2sc3c(c2C(=O)OC)CCN(C)C3)cc1	11µM*
CN1C(=O)CO[C@H](c2ccc(NC(=O)CCc3ccccc3)cc2)[C@H]1CO	-18%[44.1 µM]
O=C(Nc1ccnn1C1CCN(C(=O)c2ccc3n[nH]nc3c2)CC1)C1CC1	30%
Cc1cccc(NC(=O)CSc2nc3c([nH]c4ccccc43)c(=O)n2-c2ccc(F)cc2)c1C	4.5µM*
CCn1c(=O)c2cc(C(=O)Nc3cc(OC)c(OC)c(OC)c3)sc2c2ccccc21	i
CO[C@H]1C(=O)N(C2CCN(C(=O)CCc3c[nH]c4ccccc34)CC2)[C@H]1c1ccncc1	0%
COc1ccc(-c2ccccc2)cc1N1C(=O)[C@@H]2C[C@H]1CN2C(=O)CNC(N)=O	0%
Cc1ccc(-c2cn3c(n2)sc2cc(C(=O)NCCC4=CCCCC4)ccc23)cc1	2%
Nc1cc(N2CCC(Oc3ccc4c(c3)OCO4)(C(=O)O)CC2)ncn1	-2%
O=C1c2c(nc(COc3ccccc3)n2Cc2ccccc2)NCCN1CCOc1ccccc1	i
CCOC(=O)c1cnc2ccc(C)cc2c1NCCc1ccc(OC)c(OC)c1	8.9µM*
